TSHR antagonist: antagonists of human thyroid stimulating hormone receptor. P16473. TSHR-expressing cells, TSH-stimulated cAMP HTRF, 2 h; hits give low values. activity change, negative = inhibition, % at 11.5 µM. 330,000 tested, 0.2% active;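 active means activity change below a set negative limit, meaning inhibition stronger than a set level, cut at about -70% in these data; inconclusive means activity change between two set negative limits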
Target sequence (P16473 whole entry, looked up): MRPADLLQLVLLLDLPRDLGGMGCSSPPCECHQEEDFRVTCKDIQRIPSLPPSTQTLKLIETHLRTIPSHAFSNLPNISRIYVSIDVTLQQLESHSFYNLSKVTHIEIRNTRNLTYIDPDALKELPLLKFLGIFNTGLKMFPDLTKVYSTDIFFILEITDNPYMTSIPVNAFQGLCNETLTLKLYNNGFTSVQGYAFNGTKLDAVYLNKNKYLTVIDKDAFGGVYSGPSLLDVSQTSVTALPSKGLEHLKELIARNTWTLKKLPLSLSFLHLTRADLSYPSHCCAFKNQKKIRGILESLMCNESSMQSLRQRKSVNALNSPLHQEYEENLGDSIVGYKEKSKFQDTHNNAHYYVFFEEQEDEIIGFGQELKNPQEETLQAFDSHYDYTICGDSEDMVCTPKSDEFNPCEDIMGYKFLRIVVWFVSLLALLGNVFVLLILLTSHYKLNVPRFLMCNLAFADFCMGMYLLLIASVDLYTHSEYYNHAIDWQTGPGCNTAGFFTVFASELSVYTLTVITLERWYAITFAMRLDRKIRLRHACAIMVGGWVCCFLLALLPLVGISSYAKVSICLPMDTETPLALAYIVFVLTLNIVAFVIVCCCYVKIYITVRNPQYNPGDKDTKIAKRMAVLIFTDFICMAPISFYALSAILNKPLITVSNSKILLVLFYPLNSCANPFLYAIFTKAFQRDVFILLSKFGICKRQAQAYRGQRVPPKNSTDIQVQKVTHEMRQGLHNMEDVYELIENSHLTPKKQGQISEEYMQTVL
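TSHR-expressing cells were treated with compounds, then stimulated with TSH at EC80 (4nM final) for 2 hours at 37 deg C. Cellular cAMP was measured by HTRF competition between lysate cAMP and cAMP-d2 for a cryptate-labelled anti-cAMP antibody.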
ELG1 repair inh: inhibitors of ELG1-dependent DNA repair in HEK293T cells; 330,000 tested, 2.3% active; Potency, µM (series often up to 46.1 µM), inactives show top-dose activity change, negative = inhibition, actives largely listed as inhibitors; HEK293T ELG1-luciferase reporter, luminescence, 16 h; DNA damage induced by 5-fluorouridine; further: potency means the concentration at half of the fitted maximal effect; nearly all actives have a fitted effect of over 55% in size
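Step one: seed 2,000 cells per well. Step two: pin-transfer compound or DMSO alongside 5-fluorouridine. Step three: incubate 16 hr, 37 °C, 5% CO2. Step four: add ONE-Glo, wait 30 min, read luminescence.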
FBPA coupling cs: inhibits coupling enzyme system, counter-screen for aldolase hits | coupling enzyme system counterscreen, AmpLite Red fluorescence | activity change, negative = inhibition, % at 58.2 µM, hits read low | 290,000 tested, 0.67% active | AID 2472; in the data active means activity change below about -30%
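Counterscreen lacking aldolase: glyceraldehyde-3-phosphate coupling-enzyme reagent preincubated 10 min at RT with compound (at 57.5 uM final), then substrate/coupling system with AmpLite Red added; fluorescence read at 525/598 nm after 20 min RT.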
RORg inh: blocks mouse ROR gamma transcriptional activity. P51450. Drosophila S2 Gal4-RORgamma UAS-luciferase reporter, 20 h. Potency, µM (doses to about 53.6 µM), for inactives: at the top dose activity change, negative = inhibition, hits mostly inhibitors. 310,000 tested, 5.4% active; further: potency means the concentration at half of the fitted maximal effect; nearly all actives have a fitted effect of over 60% in size
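Luciferase reporter read in Schneider cells carrying Gal4-RORγ (mouse) and UAS-Photinus luciferase; cells given compound 1 h before 700 uM copper sulfate induction, then incubated 20 h at ambient temperature.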
Gal4-VP16 FLuc: counter-screen for ROR gamma inhibitors: Gal4-VP16 reporter; Drosophila S2 Gal4-VP16 UAS-luciferase, luminescence, 20 h; 310,000 tested, 3.5% active; AID 2546; Potency, µM (titrated, usually from 53.6 µM), without a hit: at the highest dose activity, negative = inhibition, most hits filed as inhibitors;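 further: Gal4-VP16 expression switched on by copper sulfate through the metallothionein promoter; potency means the concentration at half of the fitted maximal effect; nearly all actives have a fitted effect of over 50% in size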
Numbers without * were called inactive; ? = inconclusive; . = no result given; [ ] = dose if it differs, or a comment. Shown are actives, neighbours in structure and some others; about 8% of the full set was active somewhere. Unless noted, the call rests on the fitted dose curve; in most records, active means well fitted curve in the direction sought with a large enough effect; inconclusive means small, poorly fitted or top-dose-only effect, or another doubt; inactive means no such curve, though single readings can be large; an effect the other way counts as inactive or inconclusive. On the % scale 0 is the no-effect control and ±100 the full control effect.

SMILES	TSHR antagonist	ELG1 repair inh	FBPA coupling cs	RORg inh	Gal4-VP16 FLuc
CC(=O)Nc1ccc(NC(=O)c2ccc(C3SCC(=O)N3CCc3ccccc3)cc2)cc1 (stereo unspecified)	-11	23µM*	0	?	-13%
CCS(=O)(=O)Nc1ccc(Cc2ccc(NS(=O)(=O)CC)cc2)cc1	-6	?	-1	1.3µM*	?
CCN(CC)S(=O)(=O)c1ccc(N2CCOCC2)c(NC(=O)c2ccc(F)cc2)c1	1	?	9	-4%	7%
COC(=O)c1ccc(NC(=S)NCCc2ccccc2C)cc1	-5	1%	1	13µM*	14µM*
FC(F)(F)c1cccc(NC(=S)Nc2ccc(Cl)c(Cl)c2)c1	21	?	-7	?	?
Cc1cccc(-c2noc(CCCC(=O)Nc3ccc(C(N)=O)cc3)n2)c1	-2	13%	2	16µM*	11µM*
COc1ccc(-c2nnc(SCC(=O)Nc3nc4ccccc4s3)n2C)cc1	-2	-3%	0	-14%	10%
CCNC(=S)Nc1ccccc1-c1ccccc1	-11	-1%	-2	8.9µM*	11µM*
Oc1ccccc1/C=N/NC(=S)NCCc1ccccc1	-8	-23%	1	7.1µM*	22µM*
CC(=O)C(Sc1nc(NC(C)(C)C)nc(N(C)C)n1)C(C)=O	20	11%	2	6.3µM*	14µM*
O=C(N/N=C/c1cccc(Oc2ccccc2)c1)c1ccc(O)cc1O	-15	11%	0	0.63µM*	2.2µM*
Cc1ccc(C(=O)N(C)Cc2ccccc2)cc1S(=O)(=O)N1CCOCC1	-9	0%	.	-2%	9%
Cc1ccc(C(c2nnnn2C(C)(C)C)N(Cc2ccco2)Cc2cccs2)cc1 (stereo unspecified)	-3	-17%	-4	10µM*	7.1µM*
CC(C)CC(=O)NC(=S)Nc1cccc2nsnc12	1	?	-16	7.9µM*	-7%
C/C=N/NC(=O)c1cc(Br)ccc1O	-9	2%	0	11µM*	?
COc1cc(OC)c(NC(=S)Nc2cccc(C)c2)cc1Cl	6	4%	-3	10µM*	?
Cc1nn(C(=O)c2ccco2)c(C)c1Br	1	-7%	-1	10%	-1%
Cc1cc(C)n(-c2ccc(NC(=O)C3CCCCN3C(=O)c3sccc3C)cc2)n1 (stereo unspecified)	-11	-11%	.	4%	-4%
O=C(Nc1ccsc1C(=O)O)c1ccc(Cl)cc1	2	?	-1	-38%	?
COc1cc2ncc(S(=O)(=O)c3ccccc3)c(N3CCCC(C)C3)c2cc1OC (stereo unspecified)	-9	18µM*	-6	?	7%
Cc1ccc(Oc2nc(CN3CCOCC3)nc3sc4c(c23)CCC(C)C4)cc1C (stereo unspecified)	13	13µM*	-1	7.9µM*	11µM*
CCOC(=O)c1sc2nc(C)nc(NCCc3ccccn3)c2c1C	-17	21µM*	-3	4%	2%
Cc1ccc(C[C@H](C(=O)O)N2C(=O)c3ccc(C(=O)O)cc3C2=O)c(C)c1	-8	.	5	-8%	6%
CC(OC(=O)c1ccc(Cl)nc1)C(=O)N1CCc2ccccc21 (stereo unspecified)	-6	11%	.	.	.
O=C(/C=C\c1ccco1)Nc1nc(-c2ccccc2)cs1	3	?	5	?	-19%
SMILES	TSHR antagonist	ELG1 repair inh	FBPA coupling cs	RORg inh	Gal4-VP16 FLuc
O=C(N/N=C\C=C\c1ccco1)c1cncc(Br)c1	2	-7%	-11	2.2µM*	?
Cc1ccc(C)c(-n2c(-c3ccc4c(c3)OCO4)n[nH]c2=S)c1	4	1%	4	7%	0%
CN(CCCNC(=O)c1cc2c(Cl)nc3ccccc3c2s1)Cc1ccccc1	11	16%	-1	?	11µM*
Cc1cccc(NC(=S)NC2CCCCC2)n1	-13	11%	-3	1µM*	4.5µM*
COc1ccc(NC(=O)[C@@H]2CCCN2S(=O)(=O)c2ccccc2F)cc1S(=O)(=O)N1CCCCC1	8	15µM*	.	.	.
O=C(Nc1nnc(-c2cccs2)o1)c1cc(-c2ccccc2)nc2ccccc12	-19	-1%	7	1.4µM*	2.5µM*
Cc1c(NC(=S)NC(=O)c2cccc(Cl)c2)c(=O)n(-c2ccccc2)n1C	14	-6%	1	0%	-1%
COc1cccc(/C(O)=C/c2nc3ccc(C(=O)NCCc4cccc(C)c4)cc3[nH]c2=O)c1	-5	?	1	20%	?
CC(C)c1ccc2[nH]c(O)c(N=NC(=S)NCCc3ccccc3)c2c1	39	?	-6	2µM*	2.2µM*
O=C(Nc1c(-c2ccccc2)nc2ccccn12)c1ccco1	-4	17%	3	11%	-4%
Cc1c(C)c2c(c(C)c1O)CCC(C)(CCCC(C)CCCC(C)CCCC(C)C)O2 (stereo unspecified)	.	.	0	-7%	4%
CCOc1ccc(Nc2ncnc3ccc([N+](=O)[O-])cc23)cc1	-18	9.2µM*	1	32%	-20%
CCCCNC(=S)Nc1ccc(SC(F)F)cc1	-10	-1%	-7	14%	1%
CC(Sc1n[nH]c(=O)n1Cc1ccccc1)C(=O)NCC1CCCO1 (stereo unspecified)	1	2%	.	.	.
Cc1ccc2c(c1)COc1c3ccc(C(=O)O)cc3nn1-2	-9	?	18	2µM*	5µM*
COc1cccc(C(=O)NC(=S)Nc2ccc(Cl)c(C(=O)O)c2)c1	.	.	17	-3%	-12%
COc1ccccc1Cn1c(=S)[nH]c2cc(C(=O)NCC3CCCO3)ccc2c1=O (stereo unspecified)	-12	?	0	13µM*	?
Cn1cc(-c2nc3cncnc3n(CCN)c2=O)c2ccccc21	.	.	-10	-15%	-9%
CCOc1ccc(/C=N/NC(=O)c2[nH]c3ccc(C)cc3c2C)cc1	1	-7%	-2	?	?
Cc1ccccc1N=C/C=C1\N(C)c2ccccc2C1(C)C	21	-20%	-10	?	13µM*
O=C(CCN1C(=O)/C(=C\c2ccccc2)SC1=S)N1CCCCC1	-1	?	-2	20%	-6%
O=c1[nH]c(N/N=C\c2ccc3c(c2)OCO3)nc2ccccc12	4	?	2	?	?
Cc1cc(C(=O)c2ccccc2)c(NC(=O)CCl)s1	13	-28%	7	-12%[10 µM]	-99%

From PubChem BioAssay
